# Test results reported in PubChem BioAssay AID720489 (Milwaukee Institute for Drug Discovery, 2013).
# The other results are listed elsewhere or left out. Values without a mark were called inactive.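 The calls were made as follows: active = fluorescence interference ratio at or below 0.8 quencher or at or above a set limitenhancer; inactive = the rest.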
# Test: Cy5-DNA-NS3h complex fluorescence interference, confirmation, artefact control for HCV NS3 helicase inhibitor project, biochemical, ChemBridge library (AID 720489);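 also: ratio of compound fluorescence to mean of negative controls so 1 means no interference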
# Conditions: Cy5-dT15 DNA/NS3h fluorescence interference counterscreen; at 100 µM
smiles,measurement,value
CCOc1cc(C=C2C(=O)NC(=O)NC2=O)cc(Br)c1OCCOc1ccccc1C,fluorescence interference ratio,0.809
